Source: PubChem (National Center for Advancing Translational Sciences (NCATS))
The list is not random: actives were taken first. Their share in the collection is about 2.4%.
GLS inhibitor: blocks human kidney-isoform glutaminase activity; GLS enzymatic activity, qHTS titration; O94925; actives 0.21% (n = 410,000); AID 624170; Potency, µM (top dose mostly 45.5 µM), inactives show top-dose activity change, negative = inhibition, hits mostly inhibitors; note: % is set by controls: 0 for no effect and ±100 for the full control effect
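Two-point fluorescence kinetic (t0, 30 min RT) for hKGA; glutamate detected via glutamate oxidase–HRP–Amplex Red. Substrate: 1 mM L-glutamine solution; buffer 45 mM KH2PO4, pH 8.2.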
GCN5L2 inh: inhibitors of human GCN5L2 histone acetyltransferase; Q92830; GCN5L2 HAT assay, ThioGlo1 CoA-SH fluorescence; Potency, µM (doses to about 58.9 µM), for the others: at the top dose activity change, negative = inhibition, most hits filed as inhibitors; actives 0.21% (n = 390,000); note: % is set by controls: 0 for no effect and ±100 for the full control effect
Target sequence (Q92830 whole entry, looked up): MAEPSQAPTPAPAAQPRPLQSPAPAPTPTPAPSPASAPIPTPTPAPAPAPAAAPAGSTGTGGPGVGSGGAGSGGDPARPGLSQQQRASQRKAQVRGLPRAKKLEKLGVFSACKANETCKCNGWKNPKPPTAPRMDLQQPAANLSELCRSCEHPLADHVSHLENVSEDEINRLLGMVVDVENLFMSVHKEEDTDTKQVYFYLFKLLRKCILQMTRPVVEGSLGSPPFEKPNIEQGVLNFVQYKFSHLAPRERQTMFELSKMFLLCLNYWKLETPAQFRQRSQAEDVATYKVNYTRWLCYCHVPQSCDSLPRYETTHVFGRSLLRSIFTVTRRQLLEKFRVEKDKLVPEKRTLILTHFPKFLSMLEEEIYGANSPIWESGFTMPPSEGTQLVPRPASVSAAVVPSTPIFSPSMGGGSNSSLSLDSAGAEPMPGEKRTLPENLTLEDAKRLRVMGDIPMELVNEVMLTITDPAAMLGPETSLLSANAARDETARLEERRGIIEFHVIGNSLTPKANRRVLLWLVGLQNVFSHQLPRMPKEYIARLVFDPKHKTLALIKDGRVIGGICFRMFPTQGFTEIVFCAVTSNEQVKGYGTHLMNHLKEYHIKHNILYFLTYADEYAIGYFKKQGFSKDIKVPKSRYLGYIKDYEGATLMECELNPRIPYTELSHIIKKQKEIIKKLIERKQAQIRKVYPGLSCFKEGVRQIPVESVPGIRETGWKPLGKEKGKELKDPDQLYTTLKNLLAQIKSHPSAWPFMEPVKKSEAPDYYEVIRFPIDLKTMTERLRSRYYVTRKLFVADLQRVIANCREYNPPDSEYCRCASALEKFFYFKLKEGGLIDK
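Free CoA generated was detected with ThioGlo1 (50uM) fluorescence at Ex340nm/Em540nm, read immediately and after 20 min at room temperature. Enzyme, 20 nM in HEPES pH 7.5 buffer, saw compounds 15 min before adding 75uM H3(1-25) peptide and 70uM acetyl-CoA.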
Pol iota inh: DNA polymerase iota (human) inhibition | Pol iota fluorescent replication assay, 10 min | Potency, µM (series often up to 115 µM), without a hit: at the highest dose activity, negative = inhibition, actives largely listed as inhibitors | actives 1% (n = 390,000)
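Pol iota at 10 nM preincubated 15 min with compounds at room temperature; reaction started with fluorescent substrate, 50 nM final. Fluorescence read kinetically at 0 and 10 min; buffer-only wells as negative control.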
Pol eta inh: blocks human DNA polymerase eta activity. actives 1.2% (n = 390,000). recombinant Pol eta, fluorescent DNA replication assay. Potency, µM (series often up to 114 µM), without a hit: at the top dose activity change, negative = inhibition, usual class: inhibitors; note: % is set by controls: 0 for no effect and ±100 for the full control effect
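Fluorescent replication assay: 50 nM final substrate added after a 15 min room-temperature compound preincubation with 10 nM enzyme. Signal taken at 0 min and again at 10 min.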
POLB inh: inhibitors of human DNA polymerase beta. P06746. Pol beta primer extension/strand displacement, fluorescence kinetic. Potency, µM (top dose mostly 114 µM), for the others: at the highest dose activity change, negative = inhibition, most hits filed as inhibitors. actives 1.3% (n = 340,000); note: % is set by controls: 0 for no effect and ±100 for the full control effect
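Human Pol beta at 10 nM; strand-displacement substrate 50 nM final. Compound exposure 15 min at room temperature before start, reaction 10 min at room temperature.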
Pol kappa inh: inhibitors of human DNA polymerase kappa. Q9UBT6. purified Pol kappa, fluorescent DNA synthesis assay, 10 min. Potency, µM (doses to about 107 µM), for the others: at the top dose activity, negative = inhibition, usual class: inhibitors. actives 0.53% (n = 400,000). AID 588579; note: % is set by controls: 0 for no effect and ±100 for the full control effect
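Fluorescent qHTS in 1536-well format: enzyme (10 nM) and compound sat 15 min at room temperature before 50 nM substrate (final) was added. Signal taken at 0 and 10 min; no-enzyme buffer wells were negative controls.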
Numbers without * were called inactive; u = inconclusive; x = no result shown; [ ] = remark or other dose. Calls come from the whole dose curve; as a rule, active = well fitted inhibition curve with a large enough effect; inconclusive = small, poorly fitted or top-dose-only effect, or another doubt; inactive = no such curve, though single readings can be large or run the other way. Potency is the fitted concentration of half-maximal effect.

SMILES	GLS inhibitor	GCN5L2 inh	Pol iota inh	Pol eta inh	POLB inh	Pol kappa inh
O=C1C=CC(=O)N1Cc1ccncc1	5%	x	9%	u	x	-11%
COc1ccc2cc3cc(C(=O)NCc4ccco4)oc3nc2c1	1%	-4%[0.501 µM]	u	16µM*	22µM*	u
O=C(NC(=S)Nc1cc([N+](=O)[O-])ccc1O)c1ccc2c(c1)OCO2	8%	-17%	7%	1%	45µM*	-17%
COc1ccc(NC2C[C@H]3CCCC(=O)N4CC[C@@H](C2)[C@@H]34)cc1 (stereo partly specified)	x	8%[88.6 µM]	x	x	x	-4%
Cc1ccc2c(c1)NC(=O)c1cc([N+](=O)[O-])ccc1O2	1%	0%	24%	-11%	0%	-10%
O=C1C2CC=C(Cl)CC2C(=O)N1CN(Cc1ccco1)CN1C(=O)C2CC=C(Cl)CC2C1=O (stereo unspecified)	-5%	-1%	u	u	35µM*	-3%
Cc1ccc(Nc2ccc(N)cc2S(=O)(=O)O)cc1	6%	-4%	u	40µM*	u	-1%
N#Cc1c(-c2ccccc2)cc(-c2ccccc2)nc1SCC(=O)Nc1ccc(Cl)cc1	-15%	1%	-6%	-7%	0%	-12%
CC(=O)c1cccc(NC(=O)CSc2ccc(-c3cccnc3)nn2)c1	-14%	x	35%	-13%	x	-4%
CSc1ccc(NC(=O)CSc2nc3[nH]c(=O)cc(O)c3s2)cc1	0%	u	u	40µM*	x	56µM*
CNc1ccc(Br)cc(C(=O)/C=C/c2cccc(OC)c2)c1=O	3%	-18%	u	16µM*	-24%	u
CCC(C(=O)OCC(=O)c1ccc(OC)cc1OC)c1ccccc1 (stereo unspecified)	-3%	-27%	u	32µM*	x	-41%
COc1ccc(NC(=O)c2ccc(N3C(=O)C4CC=C(Cl)CC4C3=O)cc2)cc1 (stereo unspecified)	-6%	-4%	u	-1%	u	-15%
CCCCCCC[n+]1c(/C=C/c2ccc(N(C)C)cc2)sc2ccccc21	x	x	79µM*	x	x	40µM*
COc1cccc(NS(=O)(=O)c2ccc3[nH]cc(C(=O)NC4CC4)c(=O)c3c2)c1	-1%	-19%	8%	-2%	-19%	-10%
CCOc1ccccc1NC(=O)Cn1nc2c3cc(F)ccc3n(Cc3cccc(C)c3)cc-2c1=O	-2%	-4%	-10%	-9%	15%	10%
O=C(CSc1nc(-c2ccccc2)nc2ccccc12)Nc1cccc(C(=O)O)c1	21%	-4%	u	35µM*	0%	1%
O=C(O)C1Cc2ccccc2CN1C(=O)COc1ccc(Cl)cc1 (stereo unspecified)	-8%	-1%	-17%	32µM*	-27%	-20%
CC12CCC(C(=O)NCc3ccc4c(c3)OCO4)(OC1=O)C2(C)C (stereo unspecified)	6%	0%	89µM*	-6%	36%	-18%
O=C(C[n+]1ccccc1)c1ccc(I)cc1	x	x	28%	x	x	1%
Cc1c(C(=O)O)cccc1-c1ccc(/C=C2\SC(=O)NC2=O)o1	34%	-6%	u	22µM*	7%	u
O=c1oc2c(CN3CCCC3)c(O)ccc2cc1-c1ccccc1	6%	18µM*	-8%	-9%	16%	-5%[60.1 µM]
C=CCN=C1S/C(=C/c2cccc([N+](=O)[O-])c2)C(=O)N1CC=C	-4%	-6%	6%	-11%	0%	-13%
CCOC(=O)c1c(S(=O)(=O)NCC(=O)Nc2ccc(F)cc2F)c(C)n(C)c1C	3%	-5%	4%	-3%	-1%	-10%
O=C(N/N=C/c1ccc(OC(=O)c2cccs2)cc1)c1cccc(F)c1	1%	-7%	-15%[58.9 µM]	-26%	8.9µM*	-24%
SMILES	GLS inhibitor	GCN5L2 inh	Pol iota inh	Pol eta inh	POLB inh	Pol kappa inh
COc1ccccc1C1CC(=O)Oc2cc3c(cc21)OCO3 (stereo unspecified)	x	28µM*	x	x	x	14µM*
CCOC(=O)c1c(NC(=O)c2ccc(S(=O)(=O)N(CCOC)CCOC)cc2)sc2c1CC(C)(C)NC2(C)C	3%	-6%	-8%	-20%	10%	-8%[60.1 µM]
CCOC(=O)c1c(NC(=O)c2nc(S(C)(=O)=O)ncc2Cl)sc(C(C)=O)c1C	5%	-3%	2%	79µM*	-2%	4%
O=C(O)/C(=C\c1ccco1)NC(=O)c1ccccc1	-6%	-1%	3%	3%	-1%	-20%
COCCNC(=O)c1c[nH]c2ccc(S(=O)(=O)N3CCC4(CC3)OCCO4)cc2c1=O	2%	-4%	8%	-11%	-10%	-4%
O/N=C1/CCc2cccc3cccc1c23	21%	-2%	-14%	-1%	-2%	-9%
Cc1ccc(C2/C(=C(/O)c3ccccc3)C(=O)C(=O)N2CCN2CCOCC2)o1 (stereo unspecified)	5%	u	10%	-2%	16%	-14%
C[C@@H]1[C@H](c2ccccc2)OCCS(=O)(=O)N1Cc1ccccc1F	x	x	18%	x	x	2%
COc1ccccc1C(=O)NNC(=O)c1ccc2ccccc2c1	3%	0%	36%	-17%	12%	89µM*
Cc1cc(C)nc(SCCc2ccncc2)n1	-16%	63%	22µM*	-11%	-2%	2%
Brc1ccc(C=C2C=c3ccccc3=C2)cc1	x	x	40%	x	x	-34%
O=C(CCCOc1ccccc1)N1CCN(c2ccc(F)cc2)CC1	21%	-4%	12%	-4%	100µM*	-10%
O=C(CSc1ccc(-c2ccco2)nn1)c1ccc(F)cc1	-1%	-16%	14µM*	u	u	32µM*
CCOc1ccc(NC(=O)CN(C)C(=O)c2csc3c2CCCC3)cc1OCC	9%	-8%	21%	-10%	x	-7%
COCc1cc(C)nc2sc(C(=O)Nc3nccs3)c(N)c12	4%	u	35%	-19%	u	-8%
CCOC(=O)c1ccc(NC(=O)CC2Nc3cccc4cccc(c34)NC2=O)cc1 (stereo unspecified)	12%	-11%	3.5µM*	-20%	-3%	14µM*
Cc1ccc(NC(=S)NC(=O)c2sc3ccccc3c2Cl)c(C(=O)O)c1	x	-3%	x	x	20µM*	x
CC(C)OC(=O)/C(C#N)=C/c1ccc(-c2ccc(Cl)c(Cl)c2)o1	-5%	-1%	-26%	0%	11%	-3%
O=C(O)CCC(=O)Nc1sc2c(c1C(=O)Nc1cccc3ccccc13)CCCCC2	-3%	-3%	u	-4%	-7%	-1%
Cc1ccc(-c2ccc(CCC(=O)O)n2-c2ccc(C(C)C)cc2)cc1	18%	-4%	17%	1%	-22%	-3%
Nc1ncnc2c1ncn2COC(CO)CO	x	x	u	x	x	-25%
COc1ccc(-n2nc(C(=O)NCC(=O)NC(C)C)c3ccccc3c2=O)cc1Cl	-1%	7.1µM*	u	-3%	59%	-14%
CC[n+]1c(/C=C/C=C/N(C(C)=O)c2ccccc2)sc2ccccc21	-5%	-29%	u	u	-8%	-8%
